MT1-MMP txn act – activates MT1-MMP transcription; HT1080 MT1-MMP promoter luciferase reporter, luminescence, overnight; stronger effect = higher value; activation factor at 10 µM; actives 0.16% (n = 86,000); AID 750;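 active = activation factor of at least 2 for MT1-MMP transcription at 10 µM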
HePTP inhibitor – inhibitors of human HePTP phosphatase; P35236; recombinant HePTP phosphatase activity, OD absorbance; inhibition, % at 20 µM; actives 0.64% (n = 110,000); in the data active = inhibition above about 50%;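 note: plate controls were vehicle for no effect and reference inhibitor for full effect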
E coli RNAP – Escherichia coli RNA polymerase inhibition; P0A8V2; E. coli RNA polymerase, fluorescence transcription assay; inhibition, %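 (tested at 10 µM)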; actives 0.2% (n = 62,000); AID 559; in the data active = inhibition above about 20%;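 note: 0% = enzyme without compound and 100% = no enzyme blank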
Hsp90 block – displaces geldanamycin probe from tumor Hsp90; AID 429; inhibition, % at 30 µM; actives 0.35% (n = 64,000); NCI-N417 lysate Hsp90, Cy3B-geldanamycin FP displacement;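 active = inhibition above 50%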;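 note: 0% = tracer plus lysate wells and 100% = tracer alone without lysate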
TNAP act mid DEA – activates human TNAP at intermediate phosphate acceptor concentration | purified TNAP, CDP-star luminescence, 100 mM DEA, 30 min; stronger effect = higher value; scale: 0 levamisole-inhibited, 1 vehicle-only enzyme | 64,000 tested, under 10 active | AID 813 | activation factor at 20 µM | P05186;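 active = activation factor of at least 2 at 20 µM, relative to controls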
Target sequence (P05186 whole entry, looked up): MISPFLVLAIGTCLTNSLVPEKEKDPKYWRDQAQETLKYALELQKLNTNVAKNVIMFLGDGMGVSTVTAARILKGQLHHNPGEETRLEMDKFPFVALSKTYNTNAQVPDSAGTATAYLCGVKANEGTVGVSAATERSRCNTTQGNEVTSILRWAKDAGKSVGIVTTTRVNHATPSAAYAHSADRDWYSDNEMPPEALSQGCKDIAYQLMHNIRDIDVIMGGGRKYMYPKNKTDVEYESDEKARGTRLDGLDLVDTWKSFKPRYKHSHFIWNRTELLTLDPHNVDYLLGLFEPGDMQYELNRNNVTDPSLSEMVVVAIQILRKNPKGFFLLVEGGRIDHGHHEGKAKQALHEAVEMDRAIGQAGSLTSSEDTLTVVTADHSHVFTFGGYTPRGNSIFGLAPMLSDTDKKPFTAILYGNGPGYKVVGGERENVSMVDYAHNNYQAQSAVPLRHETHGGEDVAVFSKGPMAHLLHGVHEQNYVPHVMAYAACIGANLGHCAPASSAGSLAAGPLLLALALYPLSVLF
Her2 expr inh – Her2 kinase expression inhibition; P04626; SKBR-3 HER2 protein level, AlphaScreen, 18-24 h; stronger effect = lower value; HER2 level % of control, % at 10 µM; actives 0.69% (n = 65,000); AID 645;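 active = HER2 level under 5% of the carrier-only control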;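 note: 100% = DMSO carrier and 0% = 500 nM PU-H71 HSP90 inhibitor; lower value means stronger loss of Her2 protein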
* = called active by the depositor; . = no result shown. In the library only some 1.1% were active in any assay of this set; here they are far more common.

SMILES	MT1-MMP txn act	HePTP inhibitor	E coli RNAP	Hsp90 block	TNAP act mid DEA	Her2 expr inh
CC(C)(C)c1ccc(S(=O)(=O)NNc2ccccc2)cc1	.	101.2*	.	.	.	.
O=C(Nc1nc2ccc3ccccc3c2s1)c1ccc(C(=O)c2ccccc2)cc1	.	103.6*	.	.	.	.
O=C(Nc1nc2ccc3ccccc3c2s1)c1cccc(Br)c1	.	12.1	.	.	.	.
COC(=O)/C(=C1/Oc2cc(C)oc(=O)c2S1)C(F)(F)F	1.1	-1.1	2.3	1.1	1.1	-14.7*
CN(C(=S)Nc1ccccc1)c1ccccc1	.	102.5*	.	.	.	.
COc1ccccc1NC(=O)CCC1CCCC1	.	2.5	.	.	.	.
O=c1oc2cc(O)c([N+](=O)[O-])cc2cc1-c1csc(-c2ccc(Cl)cc2)n1	.	8.7	.	.	.	.
O=c1cc(-c2ccc([N+](=O)[O-])cc2)nc2cc(-c3ccc(F)cc3)[nH]n12	.	12.3	.	.	.	.
O=S(=O)(CCSc1ccccn1)c1nc2ccccc2s1	0.9	5.4	5.7	-5.4	0.9	-8.5*
O=C(O)C1Nc2c(Cl)cc(Cl)cc2C2C=CCC12 (stereo unspecified)	.	102.7*	.	.	.	.
Cc1ccc2nsnc2c1NC(=O)c1ccc(-c2cccc(Cl)c2)o1	.	5.4	.	.	.	.
O=C1NC(=O)C(=Cc2ccc(Cl)c([N+](=O)[O-])c2)C(=O)N1	.	95.5*	.	.	.	.
O=S(=O)(c1cccc(-c2nnco2)c1)N1CCCC1	1.1	-2.2	7.9	91.3*	0.9	67.6
CCOC(=O)c1c(C)oc2c1c(C(c1ccncc1)N1CCOCC1)c(O)c1ccccc12 (stereo unspecified)	1.6	.	-2.5	6.7	.	-12.0*
COc1cc(C=C2C(=O)NC(=O)NC2=O)cc(Cl)c1OC(C)C	.	7.5	.	.	.	.
Clc1ccc(N2CCN(N=Cc3cccc(Br)c3)CC2)cc1	.	-0.4	.	.	.	.
COc1cc(C(=O)Nc2nc(C(C)(C)C)cs2)cc(OC)c1OC	.	-17.9	.	.	.	.
CN(C)c1nc(N2CCCCC2)nc(N2CCCCC2)n1	1.1	3.6	0.8	1.6	1	97.1
N#C/C(=C/c1ccc2c(c1)OCO2)C(=O)Nc1cccc(Br)c1	.	-2.4	.	.	.	.
O=S(=O)(c1ccc(F)cc1)N(CCO)CC(O)Cn1c2ccccc2c2ccccc21 (stereo unspecified)	1.3	15.8	6.4	-3.5	0.8	-13.3*
O=C(CCCNS(=O)(=O)c1cccc2nsnc12)NCc1ccccc1	1.3	4.6	-0.8	-2.7	1	85.2
Cc1cc(OCC(=O)Nc2cccc(S(N)(=O)=O)c2)ccc1Cl	.	0.5	.	.	.	.
COc1ccc(OCC(=O)NCc2cccnc2)cc1	1	9.8	3.4	-18.7	0.9	-14.3*
Nc1nonc1N1CCCCC1	1.2	1.5	8.3	71.8*	0.8	110.4
COCCOC(=O)C1=C(C)NC(=O)CC1c1ccccc1OCc1ccccc1 (stereo unspecified)	.	-2.9	.	.	.	.
SMILES	MT1-MMP txn act	HePTP inhibitor	E coli RNAP	Hsp90 block	TNAP act mid DEA	Her2 expr inh
NC[C@@H]1O[C@H](C23CC4CC(CC(C4)C2)C3)Cc2c1ccc(O)c2O	.	.	.	78.3*	.	.
O=C(CSc1ccc(C(F)(F)F)cc1[N+](=O)[O-])Nc1ccccc1	.	105.1*	.	.	.	.
COc1ccc2c(c1)C1C=CCC1C(C(=O)O)N2 (stereo unspecified)	.	102.4*	.	.	.	.
O=C1NC(=O)C(=Cc2ccc(-c3cc(Cl)c([N+](=O)[O-])cc3Cl)o2)C(=O)N1	.	-5.7	.	.	.	.
CC(=O)Nc1ccc(S(=O)(=O)N2CCN(c3cc(C)nc4ccccc34)CC2)cc1	1.4	1.5	2.4	-0.3	0.9	89.6
CC(C)(C)c1csc(NC(=O)c2ccc3nccnc3c2)n1	2*	.	.	.	.	.
O=C1C2ON(c3ccccc3)C(c3cccnc3)C2C(=O)N1c1ccc(Cl)c(Cl)c1 (stereo unspecified)	0.9	7.0	1.9	0.5	1	-18.3*
CCOC(=O)C1=C(c2ccccc2)O/C(=C(\C(=O)OC)C(F)(F)F)S1	1.2	.	.	.	.	.
COC(=O)c1ccccc1NC(=O)CN(c1ccc(OC)cc1)S(=O)(=O)c1ccc(C)cc1	.	50.4*	.	.	.	.
COc1ccc(C)cc1NC(=O)CCC1CCCC1	.	103.6*	.	.	.	.
CS(=O)c1nc(-c2ccc(Br)cc2)cc(-c2ccccc2)c1C#N (stereo unspecified)	1	4.9	1.8	-5.2	0.9	-21.9*
Cc1ccc(S(=O)(=O)c2c(C)nn(C(C)(C)C)c2OC(=O)c2ccc(Br)o2)cc1	1	-4.8	1.6	-2.0	1	4.1*
Cc1ccc(C(C)C)c(OCCOc2ccc(/C=C3/SC(=S)N(C)C3=O)cc2)c1	.	1.1	.	.	.	.
COc1ccc(NC(=O)c2ccc(CN3CCOCC3)cc2)cc1OC	.	-0.2	.	.	.	.
COc1ccc(/C=C2\SC(=O)N(CCC(=O)N3CCCCC3)C2=O)cc1OC	.	7.5	.	.	.	.
c1ccc(-n2c(-c3ccncc3)nnc2-c2ccco2)cc1	1	11.4	0.5	-1.9	0.8	82.3
Cc1cc(NC(=O)C(c2ccccc2)c2ccccc2)no1	.	4.9	.	.	.	.
COCCn1c(Cc2ccccc2)nnc1SCC(=O)N(C)C	1.2	3.9	4.8	0.5	0.9	-18.9*
O=Cc1cn(-c2ccccc2)nc1-c1cccs1	.	-8.9	.	.	.	.
CN1CC2=Cc3ccccc3OC23Oc2ccccc2C=C3C1	1.1	0.5	8.6	-1.3	0.9	-7.0*
CC(C)(C)c1ccc(C=NN2CCN(Cc3ccccc3)CC2)cc1	.	-4.0	.	.	.	.
CC(=O)Nc1ccc(S(=O)(=O)N2CCN(c3nc(NC4CCCC4)c4ccccc4n3)CC2)cc1	1.1	5.3	1.4	-2.6	1	-9.2*
CCOc1ccc(N(CC(=O)NCc2ccc(Cl)cc2)S(=O)(=O)c2ccc(Br)cc2)cc1	.	102.8*	.	.	.	.
COc1ccc(/C=C2\C(=O)NC(=S)N(c3cccc4ccccc34)C2=O)cc1OC	.	-4.0	.	.	.	.
O=C(CSc1nnc(CCCN2C(=O)c3cccc4cccc(c34)C2=O)n1-c1ccccc1)NCc1cccnc1	.	-0.2	.	.	.	.
SMILES	MT1-MMP txn act	HePTP inhibitor	E coli RNAP	Hsp90 block	TNAP act mid DEA	Her2 expr inh
COc1ccc(/C=C2\SC(=O)N(CCC(=O)N3CCOCC3)C2=O)cc1OC	.	103.6*	.	.	.	.
CCCCn1c(SCC(=O)Nc2nnc(C)s2)nc2c1c(=O)n(C)c(=O)n2C	1	-1.4	31.3*	0.3	1	135.7
O=C1C2ON(c3ccccc3)C(c3cccnc3)C2C(=O)N1c1ccccc1 (stereo unspecified)	1.1	-5.3	-1.7	0.0	0.8	91.0
CS(=O)(=O)c1nc(-c2ccc(Br)cc2)cc(-c2ccccc2)c1C#N	0.9	.	.	.	.	.
O=[N+]([O-])c1cc(C(F)(F)F)ccc1NCCNC(=S)Nc1ccc(Cl)cc1	.	103.9*	.	.	.	.
O=c1c2c(nc3cc(-c4ccc(Br)cc4)[nH]n13)CCS2	.	51.6*	.	.	.	.
Cc1ccc(Cl)cc1NC(=O)CN(CCc1ccccc1)S(=O)(=O)c1ccccc1	.	9.2	.	.	.	.
Cc1ccccc1OCCN1C(=O)c2ccccc2C1=O	1.4	5.2	4.7	-1.0	0.9	113.3
CCOc1ccccc1N1CCN(Cc2ccc(OC)c(OC)c2OC)CC1	1	-0.5	4.3	1.7	1	69.4
O=S(=O)(CCSc1nc2ccccc2o1)c1nc2ccccc2s1	1	-13.0	-7.5	0.3	1	-14.5*
